Bioassay records: PubChem BioAssay, Broad Institute
mut p53 SMM = mutant p53 (human) binding | AID 624136 | calls only | actives 0.4% (n = 17,000) | small molecule microarray binding, anti-GST fluorescence;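 active = compounds whose four printed spots each glow above background more than chance allows, each with a p-value under 7%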
NFkB binder = NF-kappa-B p105 (human) binding | P19838 | Small molecule microarray, anti-His fluorescence binding | calls only | actives 1.3% (n = 17,000) | AID 624139;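 active = spot fluorescence over background significantly raised, with a chance value under 7% in all four replicate spots of the compound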;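 note: probe protein is his-tagged human p50 processed subunit at 1 µg/ml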
Target sequence (P19838 1-433 limits assumed): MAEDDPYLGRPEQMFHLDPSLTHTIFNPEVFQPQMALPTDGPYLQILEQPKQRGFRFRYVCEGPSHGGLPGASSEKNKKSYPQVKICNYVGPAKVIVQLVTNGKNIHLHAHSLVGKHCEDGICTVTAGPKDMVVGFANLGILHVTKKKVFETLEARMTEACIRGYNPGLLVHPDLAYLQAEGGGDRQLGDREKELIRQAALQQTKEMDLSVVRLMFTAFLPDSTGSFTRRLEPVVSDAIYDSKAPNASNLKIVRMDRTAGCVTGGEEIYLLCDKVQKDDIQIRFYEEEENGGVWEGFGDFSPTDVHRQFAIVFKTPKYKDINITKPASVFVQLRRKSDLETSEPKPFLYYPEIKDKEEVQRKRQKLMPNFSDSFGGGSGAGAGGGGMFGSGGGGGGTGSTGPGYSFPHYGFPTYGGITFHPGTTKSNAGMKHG
STAT3 SMM = binds human STAT3 on microarray | Small molecule microarray, His-STAT3 binding, anti-His fluorescence | calls only | actives 0.2% (n = 17,000);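 active = compounds whose four printed spots each show fluorescence over background unusually high for their array block, chance value under 7%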
mut p53 react = mutant p53 pathway reactivation; SW480 PUMA-promoter luciferase; activation, % at 9.98 µM; actives 1.5% (n = 28,000); AID 624151; in the data active = activation above about 52%
Myc binder = binds human c-Myc on microarray | P01106 | actives 1.5% (n = 17,000) | small molecule microarray, His-c-Myc binding, anti-His fluorescence | AID 624141 | calls only;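 active = spot fluorescence over background with P-value below 7% in all four replicate spots, showing protein binding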
Each line names hits and unclear results; the compound was inactive in the other large screens. Hits are enriched below; roughly 2.8% of the tested compounds scored in any of these assays.

O=[N+]([O-])c1cccc(COc2ccc(-c3cnc4ccccc4n3)cc2)c1	mut p53 react 63 (no result: mut p53 SMM, NFkB binder, STAT3 SMM, Myc binder)
CCOc1cc(C(=O)O)cc(I)c1OCC(=O)O	NFkB binder active, Myc binder active
CC(Oc1ccc(Br)cc1)c1nc(-c2ccccn2)no1 (stereo not given)	mut p53 react 60 (no result: mut p53 SMM, NFkB binder, STAT3 SMM, Myc binder)
C[C@H]1CCCCO[C@H](CN(C)C(=O)Nc2ccc(C(F)(F)F)cc2)[C@@H](C)CN([C@@H](C)CO)C(=O)c2cc(NS(C)(=O)=O)ccc2O1	NFkB binder active, STAT3 SMM active, Myc binder active
O=C1O[C@H](c2ccccc2)[C@H](c2ccccc2)N2[C@H]1[C@@H](C(=O)N1CCCCCCC1)[C@]1(C(=O)Nc3ccccc31)[C@H]2c1ccc(OCCO)cc1	mut p53 SMM active, NFkB binder active, Myc binder active (no result: mut p53 react)
Cc1c(NC(=O)COc2ccc(C(C)(C)C)cc2)cccc1C(=O)O	none (no result: mut p53 SMM, NFkB binder, STAT3 SMM, Myc binder)
O=C(NCc1ccccn1)c1cnn2c1NC(c1cccs1)CC2C(F)(F)F (stereo not given)	none
Cc1ccc(S(=O)(=O)NCCNc2ccc([N+](=O)[O-])cc2)cc1	none
COc1cccc(C2CC(C(F)(F)F)n3nc(C(=O)Nc4cc(C)nn4-c4ccccc4)cc3N2)c1 (stereo not given)	none
C[C@@H]1CCCCO[C@H](CN(C)C(=O)Nc2ccc(C(F)(F)F)cc2)[C@H](C)CN([C@@H](C)CO)C(=O)c2cc(NS(C)(=O)=O)ccc2O1	STAT3 SMM active
Cc1[nH]c2ccccc2c1C(=O)CSc1ncn[nH]1	none (no result: mut p53 SMM, NFkB binder, STAT3 SMM, Myc binder)
COC(Cc1nc2ccccc2s1)C(=O)O (stereo not given)	Myc binder active
CC(NC(=O)c1ccccc1NC(=O)C1COc2ccccc2O1)c1ccccc1 (stereo not given)	none (no result: mut p53 SMM, NFkB binder, STAT3 SMM, Myc binder)
Cc1cc([N+](=O)[O-])ccc1NC(=O)CSc1nnc(-c2ccccc2)o1	mut p53 react 67 (no result: mut p53 SMM, NFkB binder, STAT3 SMM, Myc binder)
COc1ccc(NC(=O)N(C)C[C@@H]2Oc3ncc(-c4cccc(C(F)(F)F)c4)cc3C(=O)N([C@H](C)CO)C[C@@H]2C)cc1	none
C[C@H]1CN([C@@H](C)CO)C(=O)c2cccc(NC(=O)NC3CCCCC3)c2O[C@H]1CN(C)S(=O)(=O)c1ccc(Cl)cc1	Myc binder active
O=[N+]([O-])c1ccc(NCCNCCO)cc1	mut p53 SMM active
C[C@H](CO)N1C[C@H](C)[C@@H](CN(C)CC2CC2)Oc2c(NC(=O)Nc3ccc(C(F)(F)F)cc3)cccc2C1=O	none
O=[N+]([O-])c1cccc(CN(CCO)Cc2ccccc2)c1	none
Cc1nnn(C23CC4CC(CC(C(=O)NC5CCCCCC5)(C4)C2)C3)n1	none (no result: mut p53 SMM, NFkB binder, STAT3 SMM, Myc binder)
COC(OC)C1Nc2ccccc2C(=O)N1c1cccc(C(F)(F)F)c1 (stereo not given)	none (no result: mut p53 SMM, NFkB binder, STAT3 SMM, Myc binder)
CC(=O)c1cccc(NC(=O)NCc2cccnc2)c1	none (no result: mut p53 SMM, NFkB binder, STAT3 SMM, Myc binder)
C[C@@H]1CN([C@H](C)CO)C(=O)c2cccc(NC(=O)NC3CCCCC3)c2O[C@@H]1CN(C)C(=O)Nc1ccc(C(F)(F)F)cc1	none
O=C(CSc1nnc(-c2ccc(Cl)cc2)o1)Nc1ccccc1C(F)(F)F	mut p53 react 68 (no result: mut p53 SMM, NFkB binder, STAT3 SMM, Myc binder)
COc1cccc(NC(=O)CNC(=O)c2ccccc2)c1	mut p53 react 57
Cc1ccc(-c2noc(CCC(=O)NC(C)(C)C)n2)cc1	mut p53 react 61
Clc1ccc(CSc2nnc(-c3ccco3)n2Cc2ccco2)c(Cl)c1	mut p53 SMM active
C[C@H](CO)N1C[C@H](C)[C@H](CN(C)S(=O)(=O)c2ccccc2)Oc2ncc(C#Cc3ccc(C(F)(F)F)cc3)cc2C1=O	Myc binder active
COc1ccc(C(=O)Nc2sc3c(c2C(N)=O)CCCC3)cc1OC	mut p53 react 76
COc1ccc(-n2c(SCC(N)=O)nnc2-c2cccs2)cc1	none (no result: mut p53 SMM, NFkB binder, STAT3 SMM, Myc binder)
O=C(CSc1nnc(-c2ccncc2)n1-c1ccc(F)cc1)c1ccc(Cl)cc1	none (no result: mut p53 SMM, NFkB binder, STAT3 SMM, Myc binder)
O=C(O)CCCc1nc2ccccc2s1	none (no result: mut p53 SMM, NFkB binder, STAT3 SMM, Myc binder)
CCN(CC(=O)Nc1cccc(C(F)(F)F)c1)S(=O)(=O)c1ccc(C)cc1	none (no result: mut p53 SMM, NFkB binder, STAT3 SMM, Myc binder)
COc1ccc(Cl)cc1NC(=O)CSc1nnc(-c2cc3cc(Br)ccc3o2)n1C	mut p53 react 52 (no result: mut p53 SMM, NFkB binder, STAT3 SMM, Myc binder)
Oc1ccccc1CNc1ccc2c(c1)ncn2C1CCCCC1	Myc binder active
Cc1ccc(-c2nnc(SCC(=O)Nc3ccccc3F)n2C)cc1	mut p53 react 60 (no result: mut p53 SMM, NFkB binder, STAT3 SMM, Myc binder)
O=C1O[C@H](c2ccccc2)[C@H](c2ccccc2)N2[C@H]1[C@@H](C(=O)N1CCCCCCC1)[C@]1(C(=O)Nc3ccc(C#CC4(O)CCCCCC4)cc31)[C@H]2c1ccc(OCCO)cc1	mut p53 SMM active, NFkB binder active, Myc binder active (no result: mut p53 react)
Cn1ccc2cc(NC(=O)Nc3cccnc3)ccc21	mut p53 react 80
C[C@@H]1CN([C@@H](C)CO)C(=O)c2cccc(NC(=O)NC3CCCCC3)c2O[C@@H]1CN(C)C(=O)Nc1ccc(C(F)(F)F)cc1	NFkB binder active, Myc binder active
O=S(=O)(N[C@@H]1CCN(Cc2ccc(OCCO)cc2)C1)c1cc(C(F)(F)F)ccc1Cl	none (no result: mut p53 react)
C[C@H]1CN([C@@H](C)CO)C(=O)c2cccc(NC(=O)Nc3ccc(C(F)(F)F)cc3)c2O[C@@H]1CN(C)C(=O)NC1CCCCC1	STAT3 SMM active
O=C(OCc1cccc([N+](=O)[O-])c1)c1ccc(NC(=O)c2ccco2)cc1	mut p53 react 70
Cc1ccc2oc(-c3cccc(NC(=O)COc4ccc(Br)cc4)c3C)nc2c1	none (no result: mut p53 SMM, NFkB binder, STAT3 SMM, Myc binder)
O=C(O)C(Cc1ccccc1)N1C(=O)c2ccccc2C1=O (stereo not given)	mut p53 react 65
COc1ccc(NC(=O)C(Cc2ccccc2)N2C(=O)c3ccccc3C2=O)cc1 (stereo not given)	none (no result: mut p53 SMM, NFkB binder, STAT3 SMM, Myc binder)
O=C(COc1cccc(-c2cnc3ccccc3n2)c1)c1ccccc1	none
O=C(CSc1nnc(-c2ccncc2)o1)Nc1ccccc1	none (no result: mut p53 SMM, NFkB binder, STAT3 SMM, Myc binder)
C[C@@H]1CN([C@@H](C)CO)C(=O)c2cccc(NC(=O)c3cnccn3)c2O[C@H]1CN(C)C(=O)Nc1ccccc1	NFkB binder active, Myc binder active
C[C@H](CO)N1C[C@H](C)[C@H](CN(C)S(=O)(=O)c2ccccc2)Oc2ncc(C#Cc3ccccc3)cc2C1=O	none
C[C@H](CO)N1C[C@H](C)[C@H](CN(C)C(=O)Nc2ccccc2)Oc2ncc(-c3cccc(C(F)(F)F)c3)cc2C1=O	NFkB binder active, Myc binder active
C[C@@H]1CCCCO[C@@H](CN(C)C(=O)Nc2ccc(C(F)(F)F)cc2)[C@H](C)CN([C@@H](C)CO)C(=O)c2cc(NS(C)(=O)=O)ccc2O1	Myc binder active
CC(C)CC(=O)c1c(O)cc(O)cc1OC1OC(COC(=O)c2cc(O)c(O)c(O)c2)C(O)C(O)C1O (stereo not given)	none
CC(=O)N[C@H]1[C@H](O[C@@H]2[C@@H](O)[C@H](C)O[C@@H](Oc3ccc4c(=O)c(-c5ccc(O)cc5)coc4c3)[C@@H]2O)O[C@H](CO)[C@@H](O[C@@H]2O[C@@H](C)[C@H](O)[C@@H](O)[C@H]2O)[C@@H]1O	none
Cc1ccc(NC(=O)c2[nH]c3c(c2C)C(=O)CC(c2ccc(C(C)(C)C)cc2)C3)cc1C (stereo not given)	none (no result: mut p53 SMM, NFkB binder, STAT3 SMM, Myc binder)
Cc1cc(Cl)ccc1OCCNS(=O)(=O)c1cc([N+](=O)[O-])ccc1C	none (no result: mut p53 SMM, NFkB binder, STAT3 SMM, Myc binder)
COc1cc(OC)cc(-c2nnc(SCC(=O)Nc3ccccc3)o2)c1	mut p53 react 102
